Source: PubChem BioAssay (NCI)
This is part of a sample that, as a whole, favours compounds with a hit. Of some 79,000 tested, about 15% had one in any assay. The source made the active and inactive calls. No stated cut-off is given here; in the data, active means growth inhibition above about 70%; inactive means the rest.

Assays:
[1] = NCI Yeast Anticancer Drug Screen. Data for the rad50 strain (AID 155);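 further: 0% = growth of vehicle-only cultures of the same strain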; conditions: S. cerevisiae rad50 strain growth inhibition, active compounds read high
Method in brief: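 Cells are treated with compound, grown, and their growth is then scored against vehicle-only cultures of the same repair-deficient yeast strain.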

[2] = NCI Yeast Anticancer Drug Screen. Data for the mec2-1 strain (AID 157); conditions: S. cerevisiae mec2-1 strain, active compounds read high
Method in brief: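 Growth inhibition is read against vehicle-treated controls after compound exposure of the mec2-1 yeast strain, which is defective in DNA damage repair or cell cycle control.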

[3] = NCI Yeast Anticancer Drug Screen. Data for the sgs1 mgt1 strain (AID 161);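 further: 0% = growth of cultures given vehicle only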; conditions: S. cerevisiae sgs1 mgt1 strain, active compounds read high
Method in brief: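 This yeast growth screen uses a strain with defined DNA-repair lesions; compound-treated growth is compared with vehicle-treated growth.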

[4] = NCI Yeast Anticancer Drug Screen. Data for the cln2 rad14 strain (AID 165);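 further: 0% = growth equal to vehicle treated cultures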; conditions: S. cerevisiae cln2 rad14 strain, active compounds read high
Method in brief: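 Growth inhibition, relative to vehicle-treated controls, is the read-out. The test organism is a yeast strain with defined genetic alterations, cln2 rad14.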

[5] = NCI Yeast Anticancer Drug Screen. Data for the bub3 strain (AID 167); conditions: S. cerevisiae bub3 mutant strain, active compounds read high
Method in brief: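 Part of a panel of yeast mutants defective in DNA damage repair or cell cycle regulation. Each strain is grown with compound, and inhibition is calculated relative to solvent-treated cultures.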

[6] = NCI Yeast Anticancer Drug Screen. Data for the mlh1 rad18 strain (AID 175); conditions: S. cerevisiae mlh1 rad18 strain growth inhibition, active compounds read high
Method in brief: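 Cells of a genetically altered yeast strain, deficient in DNA damage repair, were treated with compound. Their growth was then compared with that of vehicle-treated cultures to give inhibition.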

[7] = at 5.0 µM (retest, dose inferred, filed as 0.5)
[8] = at 50.0 µM (retest, dose inferred, filed as 5.0)

Measured: growth inhibition

Nc1c(-c2ccc(C3=NCCN3)cc2)[nH]c2cc(C3=NCCN3)ccc12
inactive: [1]; [7] 2% | [1]; at 50.0 µM 32.3% | [2]; [7] 1% | [2]; at 50.0 µM -29% | [3]; [7] 14% | [3]; at 50.0 µM 69.9% | [4]; [7] 13% | [4]; at 50.0 µM 49.5% | [5]; [7] 22% | [6]; [7] 3% | [6]; at 50.0 µM -46.2%
active: [1]; [8] 89% | [2]; [8] 89% | [3]; [8] 92% | [4]; [8] 83% | [5]; [8] 94% | [5]; at 50.0 µM 74.1% | [6]; [8] 90%

OCN(CO)c1ccc2c(c1)Cc1cc(F)ccc1-2
active: [1]; [8] 97% | [1]; at 50.0 µM 92.8% | [2]; [8] 99% | [2]; at 50.0 µM 86.2% | [3]; [8] 97% | [4]; [8] 97% | [4]; at 50.0 µM 96.5% | [5]; [8] 97% | [5]; at 50.0 µM 90.9% | [6]; [8] 98% | [6]; at 50.0 µM 97.8%
inactive: [1]; [7] 34% | [2]; [7] -19% | [3]; [7] 41% | [3]; at 50.0 µM 51.2% | [4]; [7] 1% | [5]; [7] -5% | [6]; [7] 59%

Brc1ccc(N=NN2CCCC2)cc1
inactive: [1]; [7] 14% | [1]; [8] 12% | [2]; [7] 0% | [2]; [8] 8% | [2]; at 50.0 µM 59.6% | [3]; [7] 33% | [3]; [8] 33% | [4]; [7] 36% | [4]; [8] 36% | [4]; at 50.0 µM 68% | [5]; [7] 30% | [5]; [8] 37% | [6]; [7] 7% | [6]; [8] 5%
active: [1]; at 50.0 µM 74% | [3]; at 50.0 µM 86.4% | [5]; at 50.0 µM 85.6% | [6]; at 50.0 µM 86.1%

N#Cc1c(-c2ccc([N+](=O)[O-])cc2)c(C#N)c(=O)n(NS(=O)(=O)c2ccccc2)c1S
inactive: [1]; [7] 35% | [1]; at 50.0 µM 51.8% | [2]; [7] 15% | [3]; [7] 17% | [4]; [7] 46% | [4]; [8] 67% | [4]; at 50.0 µM 40% | [5]; [7] 46% | [5]; at 50.0 µM 61.6% | [6]; [7] 31%
active: [1]; [8] 91% | [2]; [8] 81% | [2]; at 50.0 µM 81.6% | [3]; [8] 88% | [3]; at 50.0 µM 78% | [5]; [8] 87% | [6]; [8] 81% | [6]; at 50.0 µM 78.8%

CC1(C)NC(=O)C(C)(C)NC1=O
inactive: [1]; [7] 4% | [1]; [8] -2% | [1]; at 50.0 µM -12.9% | [2]; [7] 1% | [2]; [8] 2% | [2]; at 50.0 µM 5.8% | [3]; [7] 0% | [3]; [8] -1% | [3]; at 50.0 µM -7.4% | [4]; [7] 2% | [4]; [8] 3% | [4]; at 50.0 µM -19.9% | [5]; [7] 4% | [5]; [8] -2% | [5]; at 50.0 µM 48% | [6]; [7] 3% | [6]; [8] 3% | [6]; at 50.0 µM -14.8%

O=S1(=O)c2ccccc2C(O)(c2ccccc2)c2cc3ccccc3n21 (configuration not stated)
active: [1]; [8] 95% | [1]; at 50.0 µM 95.8% | [2]; [8] 96% | [2]; at 50.0 µM 95.5% | [3]; [8] 97% | [3]; at 50.0 µM 94.2% | [4]; [8] 95% | [4]; at 50.0 µM 94.9% | [5]; [8] 96% | [5]; at 50.0 µM 94.3% | [6]; [8] 95% | [6]; at 50.0 µM 95.5%
inactive: [1]; [7] 9% | [2]; [7] 9% | [3]; [7] 12% | [4]; [7] 9% | [5]; [7] 5% | [6]; [7] 8%

O=C(O)CN(CCN1CC(=O)OC(=O)C1)CCN1CC(=O)OC(=O)C1
inactive: [1]; [7] 4% | [1]; [8] 61% | [2]; [7] -1% | [2]; [8] 49% | [3]; [7] 8% | [3]; [8] 29% | [4]; [7] -8% | [4]; [8] 46% | [5]; [7] 4% | [6]; [7] 8% | [6]; [8] 41%
active: [1]; at 50.0 µM 89.9% | [2]; at 50.0 µM 88.5% | [3]; at 50.0 µM 86.5% | [4]; at 50.0 µM 70.5% | [5]; [8] 88% | [5]; at 50.0 µM 72.5% | [6]; at 50.0 µM 84.3%

CCOC(=O)C1CC(C(=O)OCC)C(=O)C1=O (configuration not stated)
active: [1]; [8] 96% | [1]; at 50.0 µM 96.3% | [2]; [8] 95% | [2]; at 50.0 µM 91% | [3]; [8] 96% | [4]; [8] 97% | [5]; [8] 97% | [5]; at 50.0 µM 94% | [6]; [8] 98%
inactive: [1]; [7] 45% | [2]; [7] 27% | [3]; [7] 54% | [3]; at 50.0 µM 43.6% | [4]; [7] 28% | [4]; at 50.0 µM 34.2% | [5]; [7] 44% | [6]; [7] 37% | [6]; at 50.0 µM 47.9%

CCCCCCCCCCCCCCCCCC[n+]1cccc(C(=O)N2CCOCC2)c1
inactive: [4]; [7] 60%
active: [1]; [7] 91% | [1]; [8] 99% | [1]; at 50.0 µM 99.8% | [2]; [7] 86% | [2]; [8] 100% | [2]; at 50.0 µM 99.8% | [3]; [7] 99% | [3]; [8] 100% | [3]; at 50.0 µM 99.8% | [4]; [8] 99% | [4]; at 50.0 µM 99.3% | [5]; [7] 86% | [5]; [8] 99% | [5]; at 50.0 µM 99.7% | [6]; [7] 97% | [6]; [8] 100% | [6]; at 50.0 µM 99.8%
